Measurements from the supplement of paper PMC11732987, “Enantioselective OTUD7B fragment discovery through chemoproteomics screening and high-throughput optimisation” (Communications Chemistry, 2025).

Experiments:
Experiment in all cases: log2 ratio of Biotin-Ahx-Ub-VS probe labelling (fragment/DMSO); higher = less target engagement (more negative = stronger competition), active = hit call of the paper (q ≤ 0.05, log2 ratio ≤ -1)
Conditions in all cases: compound concentration: 200 uM; treatment time: 3 h
ALG13 = biological target: T1, ALG13 (UniProt Q9NP73)
T1 sequence (whole entry): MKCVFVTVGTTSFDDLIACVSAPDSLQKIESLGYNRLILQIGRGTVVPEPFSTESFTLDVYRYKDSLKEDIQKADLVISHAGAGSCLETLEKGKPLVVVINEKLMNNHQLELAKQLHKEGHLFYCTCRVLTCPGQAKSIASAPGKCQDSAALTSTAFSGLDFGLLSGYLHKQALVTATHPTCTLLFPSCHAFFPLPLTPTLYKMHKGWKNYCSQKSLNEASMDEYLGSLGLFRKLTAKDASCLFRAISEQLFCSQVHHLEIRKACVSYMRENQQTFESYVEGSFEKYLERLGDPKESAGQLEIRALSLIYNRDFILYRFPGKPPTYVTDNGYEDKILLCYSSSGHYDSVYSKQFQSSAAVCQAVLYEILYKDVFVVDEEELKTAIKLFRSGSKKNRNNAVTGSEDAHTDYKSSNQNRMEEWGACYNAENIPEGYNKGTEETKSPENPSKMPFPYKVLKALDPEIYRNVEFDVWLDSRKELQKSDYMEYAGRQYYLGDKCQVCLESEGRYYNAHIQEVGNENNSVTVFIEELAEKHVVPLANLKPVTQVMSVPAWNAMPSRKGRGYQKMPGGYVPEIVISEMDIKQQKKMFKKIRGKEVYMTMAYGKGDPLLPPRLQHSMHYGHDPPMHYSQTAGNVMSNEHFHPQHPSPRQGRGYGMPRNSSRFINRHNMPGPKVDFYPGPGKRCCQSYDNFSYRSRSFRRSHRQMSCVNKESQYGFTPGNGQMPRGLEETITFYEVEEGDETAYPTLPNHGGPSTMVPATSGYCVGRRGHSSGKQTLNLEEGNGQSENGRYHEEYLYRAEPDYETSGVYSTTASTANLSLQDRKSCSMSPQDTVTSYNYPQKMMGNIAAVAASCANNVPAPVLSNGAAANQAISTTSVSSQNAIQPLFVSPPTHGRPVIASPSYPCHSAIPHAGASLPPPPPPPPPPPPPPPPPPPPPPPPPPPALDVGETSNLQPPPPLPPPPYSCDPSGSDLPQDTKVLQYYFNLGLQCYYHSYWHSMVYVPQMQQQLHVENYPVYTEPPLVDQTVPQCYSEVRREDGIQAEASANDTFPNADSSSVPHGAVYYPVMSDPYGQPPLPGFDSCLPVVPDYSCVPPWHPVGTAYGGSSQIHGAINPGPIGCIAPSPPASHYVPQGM
How it was run: (§1)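 Using Biotin-Ahx-Ub-VS at 0.5 µM final for 1 h, DUBs were labelled in HEK293T lysate (495 µg per sample) that had first been treated in triplicate with fragment at 200 µM or vehicle for 3 h. NeutrAvidin enrichment, LysC and trypsin digestion and diaPASEF LC-MS/MS followed. Spectronaut label-free quantities were global-median-normalised. Values are average log2 fragment/vehicle ratios by unpaired t-test, using proteins with ≥2 unique peptides.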

ATXN3 = ATXN3 (UniProt P54252)
ATXN3, sequence (P54252 whole entry): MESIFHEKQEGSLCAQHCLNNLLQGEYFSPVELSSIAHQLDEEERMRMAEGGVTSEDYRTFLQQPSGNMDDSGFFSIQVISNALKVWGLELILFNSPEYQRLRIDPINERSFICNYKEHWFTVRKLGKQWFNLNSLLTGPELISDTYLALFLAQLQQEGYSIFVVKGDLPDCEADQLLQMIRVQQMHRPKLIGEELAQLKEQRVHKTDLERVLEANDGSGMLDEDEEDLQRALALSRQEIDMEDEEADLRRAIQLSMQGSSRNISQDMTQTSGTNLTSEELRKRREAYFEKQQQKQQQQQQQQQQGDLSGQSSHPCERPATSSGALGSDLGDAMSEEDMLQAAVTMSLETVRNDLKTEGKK
How it was run: as §1

BAP1 = biological target: T2, BAP1 (UniProt Q92560)
T2 sequence (whole entry): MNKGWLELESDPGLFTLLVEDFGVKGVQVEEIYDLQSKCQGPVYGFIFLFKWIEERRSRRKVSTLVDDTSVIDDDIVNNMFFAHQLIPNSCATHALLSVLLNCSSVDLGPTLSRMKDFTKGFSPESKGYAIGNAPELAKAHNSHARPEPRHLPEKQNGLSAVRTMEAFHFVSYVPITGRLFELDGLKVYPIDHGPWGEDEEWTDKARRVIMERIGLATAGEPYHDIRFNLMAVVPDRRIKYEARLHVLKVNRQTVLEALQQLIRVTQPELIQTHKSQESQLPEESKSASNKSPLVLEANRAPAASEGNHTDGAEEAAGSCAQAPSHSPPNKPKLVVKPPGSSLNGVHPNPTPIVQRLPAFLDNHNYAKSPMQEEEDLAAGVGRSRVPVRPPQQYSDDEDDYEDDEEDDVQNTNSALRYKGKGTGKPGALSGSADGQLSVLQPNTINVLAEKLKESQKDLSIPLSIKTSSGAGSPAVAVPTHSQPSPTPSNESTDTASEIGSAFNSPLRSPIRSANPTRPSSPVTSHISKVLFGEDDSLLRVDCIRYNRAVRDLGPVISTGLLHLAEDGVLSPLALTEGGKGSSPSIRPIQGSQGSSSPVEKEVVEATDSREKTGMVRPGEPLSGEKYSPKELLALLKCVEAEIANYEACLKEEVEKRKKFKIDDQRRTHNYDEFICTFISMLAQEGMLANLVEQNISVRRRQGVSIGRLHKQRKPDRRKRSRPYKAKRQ
How it was run: as §1

EIF3F = EIF3F (UniProt O00303)
EIF3F, sequence (O00303 whole entry): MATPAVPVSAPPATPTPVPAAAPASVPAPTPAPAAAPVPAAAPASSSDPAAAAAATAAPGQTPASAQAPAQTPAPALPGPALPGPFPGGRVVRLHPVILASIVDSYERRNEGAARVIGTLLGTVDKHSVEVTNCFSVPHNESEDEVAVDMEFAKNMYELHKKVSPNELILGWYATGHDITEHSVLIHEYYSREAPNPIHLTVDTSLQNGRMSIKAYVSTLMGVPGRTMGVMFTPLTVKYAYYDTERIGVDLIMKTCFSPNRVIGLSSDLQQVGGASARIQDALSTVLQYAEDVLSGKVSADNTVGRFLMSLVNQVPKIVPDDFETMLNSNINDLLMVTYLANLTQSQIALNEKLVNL
How it was run: as §1

EIF3H = EIF3H (UniProt O15372)
EIF3H, sequence (O15372 whole entry): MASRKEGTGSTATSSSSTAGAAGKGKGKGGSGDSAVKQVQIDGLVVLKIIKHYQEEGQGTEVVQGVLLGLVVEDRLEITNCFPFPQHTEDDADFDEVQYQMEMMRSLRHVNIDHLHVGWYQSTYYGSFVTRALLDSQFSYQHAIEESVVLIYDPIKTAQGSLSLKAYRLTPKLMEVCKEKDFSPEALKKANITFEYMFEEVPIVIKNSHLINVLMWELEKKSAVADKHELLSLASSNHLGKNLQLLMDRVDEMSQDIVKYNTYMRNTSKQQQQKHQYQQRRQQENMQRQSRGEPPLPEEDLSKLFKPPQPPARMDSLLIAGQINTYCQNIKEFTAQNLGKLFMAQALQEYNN
How it was run: as §1

FAM105A = biological target: T3, FAM105A (UniProt Q9NUU6)
T3 sequence (whole entry): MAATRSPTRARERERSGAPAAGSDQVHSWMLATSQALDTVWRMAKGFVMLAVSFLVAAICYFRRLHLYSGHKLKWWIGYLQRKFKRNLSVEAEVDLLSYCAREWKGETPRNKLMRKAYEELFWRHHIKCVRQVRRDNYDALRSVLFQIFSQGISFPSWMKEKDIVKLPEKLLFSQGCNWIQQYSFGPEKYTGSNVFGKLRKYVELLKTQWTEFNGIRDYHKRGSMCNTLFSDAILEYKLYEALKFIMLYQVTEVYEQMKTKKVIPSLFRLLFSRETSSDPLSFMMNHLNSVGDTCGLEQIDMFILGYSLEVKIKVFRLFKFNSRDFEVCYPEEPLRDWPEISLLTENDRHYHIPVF
How it was run: as §1

OTUB1 = OTUB1 (UniProt Q96FW1)
OTUB1, sequence (Q96FW1 whole entry): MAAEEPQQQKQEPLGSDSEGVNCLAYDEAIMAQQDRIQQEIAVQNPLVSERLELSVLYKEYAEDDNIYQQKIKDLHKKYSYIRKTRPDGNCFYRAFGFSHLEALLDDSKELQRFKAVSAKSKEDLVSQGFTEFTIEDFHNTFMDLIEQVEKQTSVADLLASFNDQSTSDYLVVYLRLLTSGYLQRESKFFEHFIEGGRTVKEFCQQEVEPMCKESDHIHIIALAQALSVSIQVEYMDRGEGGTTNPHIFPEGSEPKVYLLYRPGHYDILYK
How it was run: as §1

OTUD4 = biological target: T4, OTUD4 (UniProt Q01804)
T4 sequence (whole entry): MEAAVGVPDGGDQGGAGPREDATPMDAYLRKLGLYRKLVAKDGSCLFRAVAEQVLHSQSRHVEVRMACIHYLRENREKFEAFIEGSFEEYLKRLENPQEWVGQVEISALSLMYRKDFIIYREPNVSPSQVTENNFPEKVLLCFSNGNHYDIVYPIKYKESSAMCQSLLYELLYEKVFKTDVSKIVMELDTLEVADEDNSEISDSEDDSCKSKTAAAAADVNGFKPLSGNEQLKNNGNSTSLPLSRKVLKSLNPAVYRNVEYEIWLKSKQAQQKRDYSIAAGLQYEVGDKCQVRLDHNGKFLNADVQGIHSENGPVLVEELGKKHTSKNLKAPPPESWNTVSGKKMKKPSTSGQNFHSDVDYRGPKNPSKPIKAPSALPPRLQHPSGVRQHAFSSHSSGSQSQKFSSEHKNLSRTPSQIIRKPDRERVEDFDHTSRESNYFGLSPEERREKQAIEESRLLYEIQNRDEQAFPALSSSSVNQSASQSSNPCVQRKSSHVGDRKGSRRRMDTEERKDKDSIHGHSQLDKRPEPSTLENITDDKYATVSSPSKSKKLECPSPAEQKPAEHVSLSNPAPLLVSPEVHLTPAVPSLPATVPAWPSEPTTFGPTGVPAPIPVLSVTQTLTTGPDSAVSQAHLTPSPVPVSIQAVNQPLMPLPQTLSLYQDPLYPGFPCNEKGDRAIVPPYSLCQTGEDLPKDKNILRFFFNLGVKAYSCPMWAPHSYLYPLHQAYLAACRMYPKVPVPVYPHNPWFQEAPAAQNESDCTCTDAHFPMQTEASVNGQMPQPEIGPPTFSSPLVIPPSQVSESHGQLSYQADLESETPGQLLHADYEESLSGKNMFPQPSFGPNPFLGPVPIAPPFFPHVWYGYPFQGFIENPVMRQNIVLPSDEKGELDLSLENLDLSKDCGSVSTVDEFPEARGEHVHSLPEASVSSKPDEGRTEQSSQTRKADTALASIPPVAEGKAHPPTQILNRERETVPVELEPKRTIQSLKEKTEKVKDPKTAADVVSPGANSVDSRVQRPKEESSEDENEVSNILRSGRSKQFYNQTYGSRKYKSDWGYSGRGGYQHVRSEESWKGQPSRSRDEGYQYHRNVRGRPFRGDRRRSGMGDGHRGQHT
How it was run: as §1

OTUD5 = biological target: T5, OTUD5 (UniProt Q96G74)
T5 sequence (whole entry): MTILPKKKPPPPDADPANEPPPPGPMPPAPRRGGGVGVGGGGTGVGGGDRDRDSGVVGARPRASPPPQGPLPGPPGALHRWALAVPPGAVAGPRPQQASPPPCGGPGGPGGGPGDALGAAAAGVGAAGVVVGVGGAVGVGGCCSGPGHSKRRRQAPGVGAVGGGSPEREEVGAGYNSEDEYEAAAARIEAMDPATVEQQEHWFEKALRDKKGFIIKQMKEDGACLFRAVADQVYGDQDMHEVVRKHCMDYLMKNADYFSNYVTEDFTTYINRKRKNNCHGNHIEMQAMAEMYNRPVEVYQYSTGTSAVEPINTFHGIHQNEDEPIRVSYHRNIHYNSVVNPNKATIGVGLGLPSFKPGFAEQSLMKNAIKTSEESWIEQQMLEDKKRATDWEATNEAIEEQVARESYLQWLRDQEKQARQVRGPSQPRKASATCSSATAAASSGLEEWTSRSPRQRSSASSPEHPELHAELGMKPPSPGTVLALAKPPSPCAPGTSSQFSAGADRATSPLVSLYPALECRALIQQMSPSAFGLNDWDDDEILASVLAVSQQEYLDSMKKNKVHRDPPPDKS
How it was run: as §1

Measured: log2 ratio of Biotin-Ahx-Ub-VS probe labelling

Cl.O=C(CN1CCN(C(=O)CCl)CC1)Nc1ccc(F)cc1
inactive: ALG13 -0.446 | ATXN3 -0.144 | BAP1 -0.159 | EIF3F -0.203 | EIF3H 0.305 | FAM105A -0.0798 | OTUB1 0.137 | OTUD4 0.146 | OTUD5 -0.0696
